Source: PubChem BioAssay (National Center for Advancing Translational Sciences (NCATS))
HT1080NT lethal: kills 2HG-producing HT-1080-NT fibrosarcoma cells; Potency, µM (doses to about 46.1 µM), for the others: top-dose activity, negative = less viability, actives largely listed as cytotoxic; 360,000 compounds, 1.6% hits; HT-1080-NT fibrosarcoma viability, CellTiter-Glo ATP luminescence, 48 h; AID 686970;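 further: NT is the 2HG producing partner of a matched IDH1 knockdown line; 0% = DMSO-treated cells and -100% = media-only wells without cells; nearly all actives have a fitted effect of over 55% in size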
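Compounds were tested in concentration-response format on HT-1080-NT cells for 48 hours at 37 degrees C. Cell viability came from CellTiter-Glo luminescence; curves were classified by r2, response magnitude and activity.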
DT40 TDP1 CPT: growth inhibition of DT40 Tdp1-/-;hTDP1 cells with camptothecin (screen for TDP1 inhibitors) | chicken DT40 Tdp1-/-;hTDP1 cells + 20 nM CPT, ATP luminescence, 48 h | Potency, µM (top dose mostly 46.2 µM), without a hit: at the top dose activity change, negative = growth inhibition, hits mostly inhibitors | 420,000 compounds, 12% hits; further: nearly all actives have a fitted effect of over 55% in size
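Chicken DT40 Tdp1-/- cells complemented with human TDP1, 400 cells/well, exposed to compounds plus 20 nM camptothecin for at least 48 h at 37 C; viability read as ATP content by CellTiter-Glo luminescence.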
TDP1 cell noCPT: qHTS for Inhibitors of human tyrosyl-DNA phosphodiesterase 1 (TDP1): qHTS in cells in absence of CPT | 420,000 compounds, 15% hits | Potency, µM (highest dose often 46.2 µM), inactives show at the top dose activity change, negative = growth inhibition, actives largely listed as inhibitors | DT40 Tdp1-/- hTDP1 cells, no CPT, ATP luminescence, 48 h | AID 686978, 2013; further: nearly all actives have a fitted effect of over 55% in size
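Seeded 400 DT40-hTDP1 cells/well (vehicle DMSO, no 20 nM CPT); pinned compounds; ≥48 hr at 37 °C; CellTiter-Glo luminescence as viability measure.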
KB-V1 cytotox: KB-V1 MDR subline cytotoxicity | KB-V1 MDR cells viability, CellTiter-Glo, 72 h | Potency, µM (top dose mostly 46.1 µM), most hits filed as cytotoxic | 400,000 compounds, 3.4% hits; further: nearly all actives have a fitted effect of over 60% in size
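Cytotoxicity via CellTiter-Glo luminescence after 72 h compound exposure at 37 degrees C. Cells: drug-selected KB-V1 line, DMEM phenol-red free plus 10% FBS. Compounds tested at multiple concentrations; normalized data fitted to concentration-effect curves.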
HT1080 IDH1KD tx: kills HT-1080 cells with IDH1 knockdown | HT-1080 IDH1 knockdown viability, ATP luminescence, 48 h | Potency, µM (titrated, usually from 46.1 µM), for the others: at the top dose activity, negative = toxicity, actives largely listed as cytotoxic | 360,000 compounds, 2% hits | AID 686971;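 further: 0% = DMSO wells and -100% = cell-free medium wells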
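Luminescent ATP read-out (CellTiter-Glo, 10 min at room temperature) after 48 h compound exposure at 37 °C gave viability of IDH1-knockdown HT-1080 cells. Activity was normalised to DMSO and cell-free wells, then fitted as concentration-response curves.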
KB-3-1 cytotox: KB-3-1 parental cell cytotoxicity | Potency, µM (series often up to 46.1 µM), hits mostly cytotoxic | 400,000 compounds, 1.4% hits | KB-3-1 viability, CellTiter-Glo ATP luminescence, 72 h; further: nearly all actives have a fitted effect of over 60% in size
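Cytotoxicity in the drug-sensitive parental line KB-3-1 was scored as loss of CellTiter-Glo luminescence following 72 h incubation with compound. Values come from curve fitting of normalized concentration-response data.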
Numbers without * were called inactive; i = inactive; ? = inconclusive; . = not tested or not shown; ! = a repeat was not active; [ ] = remark or other dose. Only some compounds are listed: those with a hit (about 19% of all), similar ones and a draw of the others. The call rests on the fitted dose curve; in most records, active means well fitted curve in the direction sought with a large enough effect; inconclusive means small, poorly fitted or top-dose-only effect, or another doubt; inactive means no such curve, though single readings can be large; an effect the other way counts as inactive or inconclusive. Unless noted, on the % scale 0 is the no-effect control and ±100 the full control effect; potency means the concentration at half of the fitted maximal effect.

SMILES	HT1080NT lethal	DT40 TDP1 CPT	TDP1 cell noCPT	KB-V1 cytotox	HT1080 IDH1KD tx	KB-3-1 cytotox
COc1ccc(C(=O)NC(Nc2ccccc2)C(Cl)(Cl)Cl)cc1 (configuration not stated)	-6.1%	-23.1%	?	8.2µM*	-17.9%	?
COCCCn1c(C(=O)N2CC(C)OC(C)C2)cc2c(=O)n3ccccc3nc21 (configuration not stated)	0.0%	0.7%	-1.6%	i	4.1%	?
Cc1ccc(C)c(-c2ccc(=O)n(Cc3ccc(F)cc3Cl)n2)c1	-13.0%	18.4µM*!	?	i	-22.7%	?
CN(CC(=O)NCCc1ccc(S(N)(=O)=O)cc1)CC(=O)Nc1ccc(Cl)c(C(F)(F)F)c1	0.5%	13µM*	13µM*	i	-9.7%	16.4µM*
O=C1CC(=C(c2ccccc2)c2ccccc2)C(=O)N1CCCCN1CCN(c2cccc(Cl)c2)CC1	?	14.6µM*	18.4µM*	?	?	i
CCCOc1ccc(CNC(=O)c2cc3ccccn3n2)cc1	.	?	?	i	.	i
COc1cc(-c2nnc(SCC(=O)NC(C)C)o2)cc(OC)c1OC	.	-29.4%	-17.6%	?	.	i
COc1cccc(NC(=O)N(Cc2c[nH]c3ccccc23)C2CCCCCC2)c1	.	11.6µM*	9.2µM*	i	.	i
CCOc1ccc(-c2cc3c(=O)n(CC(=O)NCc4ccc(F)cc4)ccn3n2)cc1	.	-13.2%	-4.5%	i	.	i
CCC[C@@H]1C[C@@H](C(=O)N[C@@H]([C@H]2O[C@H](SC)[C@H](O)[C@@H](O)[C@H]2O)[C@@H](C)O)N(C)C1	.	-12.8%	-2.8%	.	.	.
O=[N+]([O-])c1ccccc1/C=C/C=N/Nc1ccc(S(=O)(=O)Nc2ccc(Cl)cc2)cc1[N+](=O)[O-]	-7.2%	16.4µM*	18.4µM*	?	-4.8%	?
Cc1ccsc1CN(C(=O)c1ccc(OCC(C)C)cc1)C1CCS(=O)(=O)C1 (configuration not stated)	.	?	14.6µM*	.	.	.
O=[N+]([O-])c1ccc(N2CCC(=NOCc3ccc(Cl)cc3)CC2)cc1	?	20.6µM*	10.3µM*	14.6µM*	-29.7%	i
O=S(=O)(c1ccc2ccccc2c1)N1CCC(c2nc(-c3ccncc3)no2)CC1	-0.8%	16.4µM*	9.2µM*	?	-2.8%	i
COc1ccc2nc3n(c(=O)c2c1)-c1ncccc1C(=O)NC3CC(C)C (configuration not stated)	16.9%	13.8%	5.4%	?	1.6%	i
CC(C(=O)NCCS(=O)(=O)c1ccc(Br)cc1)S(=O)(=O)c1ccc(Cl)cc1 (configuration not stated)	-3.3%	-1.8%	?	i	-5.5%	i
COC(=O)C[C@@H]1CC[C@@H](NS(=O)(=O)c2ccccc2OC)[C@@H](CO)O1	17.7%	-10.3%	30.3%	i	13.0%	i
Cc1ccc2ccc(C(Nc3ccccc3)c3ccc(C(C)C)cc3)c(O)c2n1 (configuration not stated)	?	14.6µM*	11.6µM*	?	?	14.6µM*
Cc1cc2oc(C(=O)N(Cc3ccc(N(C)C)cc3)CC3CCCO3)c(C)c2cc1Cl (configuration not stated)	.	?	18.4µM*	.	.	.
CCc1ccc(NC(=O)c2cc(CN3CCOCC3)on2)cc1	.	-18.5%	?	i	.	i
COc1cc(C(=O)OCC(=O)NCc2ccc(F)cc2)ccc1OCC(C)C	0.0%	?	16.4µM*	i	-5.3%	23.1µM*
Cc1cccc(Cl)c1OCCCn1ccnc1	-13.1%	-8.2%	?	i	-6.1%	i
O=C(O)CSCC(=O)N1CCN(c2cc(C(F)(F)F)nc3ccccc23)CC1	9.2%	12.1%	-22.8%	i	0.0%	?
O=S(=O)(c1ccc(F)cc1)N1CCN(CCOc2ccccc2)CC1	1.9%	-1.1%	-11.9%	i	-1.7%	i
O=C(C[n+]1c2ccccc2cc2ccccc21)c1ccc(F)cc1	.	?	10µM*	i	.	?
SMILES	HT1080NT lethal	DT40 TDP1 CPT	TDP1 cell noCPT	KB-V1 cytotox	HT1080 IDH1KD tx	KB-3-1 cytotox
CC(=O)N1CCCc2cc(S(=O)(=O)N3CCC(C(=O)NCc4ccccc4)CC3)ccc21	.	?	?	i	.	i
COc1cc(C(=O)N2CCC2(C)C(=O)O)cc(OC)c1OC (configuration not stated)	11.3%	-5.4%	-12.4%	i	12.2%	i
COc1ccc(Oc2ncc3nc(C)c(=O)n(CCC#N)c3n2)cc1	.	7.6%	-29.7%	.	.	.
CN(C)c1ccc(CNC(=O)C2CCN(S(=O)(=O)c3ccc4c(ccn4C)c3)CC2)cc1	.	?	?	i	.	i
COc1cc(C2C=C(Nc3ccccc3)C(=O)N2c2ccccc2)ccc1O (configuration not stated)	-1.7%	?	?	?	-7.2%	i
O=C(NC1(O)C(=O)c2ccccc2C1=O)c1ccccc1	8.5%	25.9µM*	?	i	16.4%	i
C/C(=N\NC(=S)NCC(C)(C)C)c1cc(F)cc(F)c1O	-14.6%	14.6µM*	14.6µM*	?	?	i
Cc1ccc(CNC(=O)c2ccc3c(c2)c(C)c(C)n3Cc2ccc(Cl)cc2)o1	.	?	5.17µM*	i	.	i
COc1ccccc1-n1c(SCC(=O)Nc2ccc(Br)cc2)nc(O)cc1=O	-13.5%	17.3%	-1.0%	i	-18.5%	i
CCCOc1ccc(NC(=O)CC2C(=O)N(c3ccc(Cl)cc3)C(=O)N2CCc2ccncc2)cc1 (configuration not stated)	.	?	25.9µM*	.	.	.
CCC(C)NC(=O)CSc1nc2c(sc3ccccc32)c(=O)n1Cc1ccccc1Cl (configuration not stated)	.	?	3.26µM*	i	.	i
COc1ccc2[nH]c3c(=O)n(CCCCC(=O)N4CCCC4)c(=S)[nH]c3c2c1	-1.7%	?	-21.7%	i	2.9%	i
COc1ccc(-c2ccc(/C=N/NC(=O)Cc3nnc(N)s3)o2)cc1Cl	9.6%	?	18.4µM*	i	2.2%	i
Cc1cc(C)c2nc(N(Cc3cccnc3)C(=O)c3cccs3)sc2c1	.	?	?	?	.	i
O=C1c2cccc3cccc(c23)C(=O)N1c1ccc(O)cc1	9.0%	-1.1%	4.9%	i	7.9%	i
